Our source for the residual activity values is ChEMBL document CHEMBL2218924, “A broad activity screen in support of a chemogenomic map for kinase signalling research and drug discovery” (Biochem J, 2013).

The structures appear in SMILES notation.

In test [1] the target is Tyrosine-protein kinase SYK (Homo sapiens) (UniProt P43405). To be noted: at 10 µM.
Test [2] addresses T1, Mitogen-activated protein kinase kinase kinase 7 (Homo sapiens) (UniProt O43318).
T1 sequence (whole entry): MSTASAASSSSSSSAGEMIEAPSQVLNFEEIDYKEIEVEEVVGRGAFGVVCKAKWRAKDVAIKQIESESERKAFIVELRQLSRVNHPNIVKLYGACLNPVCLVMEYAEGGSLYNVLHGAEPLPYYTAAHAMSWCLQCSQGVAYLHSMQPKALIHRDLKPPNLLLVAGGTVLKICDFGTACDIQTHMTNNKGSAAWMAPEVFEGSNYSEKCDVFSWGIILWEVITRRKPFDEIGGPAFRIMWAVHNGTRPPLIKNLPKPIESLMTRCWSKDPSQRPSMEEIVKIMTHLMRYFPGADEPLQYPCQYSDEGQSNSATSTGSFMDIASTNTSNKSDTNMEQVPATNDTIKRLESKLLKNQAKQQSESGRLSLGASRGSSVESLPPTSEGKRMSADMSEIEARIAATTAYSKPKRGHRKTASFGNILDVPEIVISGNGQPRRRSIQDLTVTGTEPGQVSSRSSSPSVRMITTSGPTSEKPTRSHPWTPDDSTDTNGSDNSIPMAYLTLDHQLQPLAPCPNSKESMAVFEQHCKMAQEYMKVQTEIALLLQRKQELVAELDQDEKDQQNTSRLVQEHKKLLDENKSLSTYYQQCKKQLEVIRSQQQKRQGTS
To be noted: at 1 µM.

The target of test [3] is T1, Mitogen-activated protein kinase kinase kinase 7 (Homo sapiens). To be noted: at 10 µM.
Test [4] addresses T2, Serine/threonine-protein kinase TAO1 (Homo sapiens) (UniProt Q7L7X3).
T2 sequence (whole entry): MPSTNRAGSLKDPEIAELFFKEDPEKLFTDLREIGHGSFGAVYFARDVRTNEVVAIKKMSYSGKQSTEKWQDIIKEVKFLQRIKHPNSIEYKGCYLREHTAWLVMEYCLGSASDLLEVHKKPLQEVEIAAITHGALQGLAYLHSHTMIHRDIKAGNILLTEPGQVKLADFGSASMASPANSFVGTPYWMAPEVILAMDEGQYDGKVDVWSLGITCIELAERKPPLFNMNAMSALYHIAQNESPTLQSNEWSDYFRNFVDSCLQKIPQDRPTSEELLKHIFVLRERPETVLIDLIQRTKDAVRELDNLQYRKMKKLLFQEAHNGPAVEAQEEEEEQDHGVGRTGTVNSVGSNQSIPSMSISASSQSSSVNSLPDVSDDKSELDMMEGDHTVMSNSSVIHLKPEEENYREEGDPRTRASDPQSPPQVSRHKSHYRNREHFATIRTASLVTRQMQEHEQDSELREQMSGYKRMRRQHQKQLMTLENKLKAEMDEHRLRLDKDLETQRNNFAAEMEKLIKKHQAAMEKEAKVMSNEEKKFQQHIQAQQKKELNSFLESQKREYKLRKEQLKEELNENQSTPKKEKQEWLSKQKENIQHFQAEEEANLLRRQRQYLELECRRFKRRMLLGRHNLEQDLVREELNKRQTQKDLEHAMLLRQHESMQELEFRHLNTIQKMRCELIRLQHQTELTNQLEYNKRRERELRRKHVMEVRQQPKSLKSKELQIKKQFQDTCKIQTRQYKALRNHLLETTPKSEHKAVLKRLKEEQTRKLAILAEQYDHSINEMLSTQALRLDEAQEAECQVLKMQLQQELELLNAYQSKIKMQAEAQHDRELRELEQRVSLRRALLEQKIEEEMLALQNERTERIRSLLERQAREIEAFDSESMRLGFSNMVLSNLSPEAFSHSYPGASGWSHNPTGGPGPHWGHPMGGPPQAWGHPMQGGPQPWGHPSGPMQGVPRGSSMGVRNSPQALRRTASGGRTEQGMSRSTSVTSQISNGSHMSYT
The settings on record: at 1 µM.

For test [5], the target named is T2, Serine/threonine-protein kinase TAO1 (Homo sapiens). To be noted: at 10 µM.
In test [6] the target is T3, Serine/threonine-protein kinase TAO2 (Homo sapiens) (UniProt Q9UL54).
T3 sequence (whole entry): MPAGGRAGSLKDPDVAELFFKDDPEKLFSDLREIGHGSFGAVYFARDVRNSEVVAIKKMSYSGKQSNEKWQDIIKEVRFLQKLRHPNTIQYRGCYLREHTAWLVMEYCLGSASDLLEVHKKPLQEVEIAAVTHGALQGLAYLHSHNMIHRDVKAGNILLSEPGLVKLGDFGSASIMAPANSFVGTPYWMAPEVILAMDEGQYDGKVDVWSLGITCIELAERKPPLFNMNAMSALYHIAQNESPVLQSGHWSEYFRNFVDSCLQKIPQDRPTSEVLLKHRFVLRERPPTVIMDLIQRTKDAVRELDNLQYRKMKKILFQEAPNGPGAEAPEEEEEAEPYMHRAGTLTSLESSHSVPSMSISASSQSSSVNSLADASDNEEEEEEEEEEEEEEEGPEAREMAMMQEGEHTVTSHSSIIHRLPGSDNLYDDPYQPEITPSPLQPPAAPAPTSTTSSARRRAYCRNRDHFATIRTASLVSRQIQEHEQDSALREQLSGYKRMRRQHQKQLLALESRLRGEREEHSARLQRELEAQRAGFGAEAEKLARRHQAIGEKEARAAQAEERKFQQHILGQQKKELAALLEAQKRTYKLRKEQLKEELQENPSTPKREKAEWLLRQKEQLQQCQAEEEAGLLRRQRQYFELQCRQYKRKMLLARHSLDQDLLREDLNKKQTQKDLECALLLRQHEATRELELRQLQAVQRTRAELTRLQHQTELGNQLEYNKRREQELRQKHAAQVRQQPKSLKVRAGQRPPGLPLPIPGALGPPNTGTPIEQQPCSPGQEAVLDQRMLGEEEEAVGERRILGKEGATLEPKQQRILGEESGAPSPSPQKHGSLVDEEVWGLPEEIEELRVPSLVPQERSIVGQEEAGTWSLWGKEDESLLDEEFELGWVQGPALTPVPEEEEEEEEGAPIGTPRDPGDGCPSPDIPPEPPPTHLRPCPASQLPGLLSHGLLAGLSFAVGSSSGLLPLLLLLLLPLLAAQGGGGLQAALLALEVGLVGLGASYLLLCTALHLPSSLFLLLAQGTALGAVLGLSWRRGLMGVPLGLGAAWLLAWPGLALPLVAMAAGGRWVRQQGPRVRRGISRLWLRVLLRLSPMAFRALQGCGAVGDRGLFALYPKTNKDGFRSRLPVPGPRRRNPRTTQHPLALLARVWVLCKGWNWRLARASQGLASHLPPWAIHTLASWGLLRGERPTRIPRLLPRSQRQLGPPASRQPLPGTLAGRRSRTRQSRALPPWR
The settings on record: at 1 µM.

For test [7], the target named is T3, Serine/threonine-protein kinase TAO2 (Homo sapiens). The settings on record: at 10 µM.
In test [8] the target is T4, Serine/threonine-protein kinase TAO3 (Homo sapiens) (UniProt Q9H2K8).
T4 sequence (whole entry): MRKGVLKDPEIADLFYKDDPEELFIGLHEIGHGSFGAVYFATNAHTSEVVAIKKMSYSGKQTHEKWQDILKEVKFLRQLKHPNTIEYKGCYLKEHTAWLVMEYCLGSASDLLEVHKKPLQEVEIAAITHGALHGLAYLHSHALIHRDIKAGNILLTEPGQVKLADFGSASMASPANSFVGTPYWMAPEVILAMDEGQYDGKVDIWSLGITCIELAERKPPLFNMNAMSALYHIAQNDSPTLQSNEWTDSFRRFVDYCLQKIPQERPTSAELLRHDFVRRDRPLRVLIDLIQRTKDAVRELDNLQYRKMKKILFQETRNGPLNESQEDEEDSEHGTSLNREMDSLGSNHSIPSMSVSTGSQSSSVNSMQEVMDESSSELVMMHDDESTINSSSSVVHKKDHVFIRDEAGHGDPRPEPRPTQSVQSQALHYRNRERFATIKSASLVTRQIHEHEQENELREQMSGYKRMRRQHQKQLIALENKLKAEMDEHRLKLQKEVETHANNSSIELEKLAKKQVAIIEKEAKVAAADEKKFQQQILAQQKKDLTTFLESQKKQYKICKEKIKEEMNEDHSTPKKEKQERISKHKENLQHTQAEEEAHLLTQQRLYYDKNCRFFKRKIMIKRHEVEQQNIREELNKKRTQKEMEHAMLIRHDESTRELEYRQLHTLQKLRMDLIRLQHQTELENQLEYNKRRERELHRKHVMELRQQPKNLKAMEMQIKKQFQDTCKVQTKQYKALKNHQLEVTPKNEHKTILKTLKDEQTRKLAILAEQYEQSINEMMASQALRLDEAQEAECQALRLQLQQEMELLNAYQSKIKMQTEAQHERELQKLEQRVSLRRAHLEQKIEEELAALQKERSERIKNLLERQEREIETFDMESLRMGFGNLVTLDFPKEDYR
To be noted: at 1 µM.

Test [9] addresses T4, Serine/threonine-protein kinase TAO3 (Homo sapiens). To be noted: at 10 µM.

With `CCCC(=O)Oc1ccc2[nH]c(C(=O)c3cc4ccccc4[nH]3)cc2c1`, the residual activity in [1] was found to be 101%; in test [2], 83%; in test [3], 87%; in test [4] it was 91%; in [5] it was 81%; in test [6], 104%. For the same compound, the residual activity is 83% in test [7], 89% in test [8] and 86% in test [9].
